Measurements reported in the supplement of paper PMC10849652.
The full data set covers some 8,800 targets. This sample favours those with a hit. About 0.5% of all pairs of compound and target were hits. A number with no mark means an inactive call.

Compound: Cc1sc2c(c1C)C(c1ccc(Cl)cc1)=N[C@@H](CC(=O)OC(C)(C)C)c1nnc(C)n1-2
Experiment: log2 fold change, soluble protein after heating vs DMSO (PISA); higher = thermal stabilisation; K562 lysate, 10 uM; active = over 0.2 and 3.5 SD of the protein, either way, in both replicates (recomputed)
Summary of the method: (§1)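 Thermal stability, expressed as log-two fold change relative to solvent controls, is given from duplicates. Crude K562 extract in PBS pH 7.4 with 1 mM MgCl2, at 1 mg/mL protein, was treated with 10 μM compound for 30 min and heated in aliquots for 3 min across 48°C-58°C. After pooling, adjustment to 0.5% NP-40 at 4°C and centrifugation at 21,000xg for 90 min, supernatant protein was measured by TMTpro 16plex LC-MS/MS with channel sums equalised.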

Chain of UniProt Q5VUA4 (Q5VUA4 whole entry, looked up): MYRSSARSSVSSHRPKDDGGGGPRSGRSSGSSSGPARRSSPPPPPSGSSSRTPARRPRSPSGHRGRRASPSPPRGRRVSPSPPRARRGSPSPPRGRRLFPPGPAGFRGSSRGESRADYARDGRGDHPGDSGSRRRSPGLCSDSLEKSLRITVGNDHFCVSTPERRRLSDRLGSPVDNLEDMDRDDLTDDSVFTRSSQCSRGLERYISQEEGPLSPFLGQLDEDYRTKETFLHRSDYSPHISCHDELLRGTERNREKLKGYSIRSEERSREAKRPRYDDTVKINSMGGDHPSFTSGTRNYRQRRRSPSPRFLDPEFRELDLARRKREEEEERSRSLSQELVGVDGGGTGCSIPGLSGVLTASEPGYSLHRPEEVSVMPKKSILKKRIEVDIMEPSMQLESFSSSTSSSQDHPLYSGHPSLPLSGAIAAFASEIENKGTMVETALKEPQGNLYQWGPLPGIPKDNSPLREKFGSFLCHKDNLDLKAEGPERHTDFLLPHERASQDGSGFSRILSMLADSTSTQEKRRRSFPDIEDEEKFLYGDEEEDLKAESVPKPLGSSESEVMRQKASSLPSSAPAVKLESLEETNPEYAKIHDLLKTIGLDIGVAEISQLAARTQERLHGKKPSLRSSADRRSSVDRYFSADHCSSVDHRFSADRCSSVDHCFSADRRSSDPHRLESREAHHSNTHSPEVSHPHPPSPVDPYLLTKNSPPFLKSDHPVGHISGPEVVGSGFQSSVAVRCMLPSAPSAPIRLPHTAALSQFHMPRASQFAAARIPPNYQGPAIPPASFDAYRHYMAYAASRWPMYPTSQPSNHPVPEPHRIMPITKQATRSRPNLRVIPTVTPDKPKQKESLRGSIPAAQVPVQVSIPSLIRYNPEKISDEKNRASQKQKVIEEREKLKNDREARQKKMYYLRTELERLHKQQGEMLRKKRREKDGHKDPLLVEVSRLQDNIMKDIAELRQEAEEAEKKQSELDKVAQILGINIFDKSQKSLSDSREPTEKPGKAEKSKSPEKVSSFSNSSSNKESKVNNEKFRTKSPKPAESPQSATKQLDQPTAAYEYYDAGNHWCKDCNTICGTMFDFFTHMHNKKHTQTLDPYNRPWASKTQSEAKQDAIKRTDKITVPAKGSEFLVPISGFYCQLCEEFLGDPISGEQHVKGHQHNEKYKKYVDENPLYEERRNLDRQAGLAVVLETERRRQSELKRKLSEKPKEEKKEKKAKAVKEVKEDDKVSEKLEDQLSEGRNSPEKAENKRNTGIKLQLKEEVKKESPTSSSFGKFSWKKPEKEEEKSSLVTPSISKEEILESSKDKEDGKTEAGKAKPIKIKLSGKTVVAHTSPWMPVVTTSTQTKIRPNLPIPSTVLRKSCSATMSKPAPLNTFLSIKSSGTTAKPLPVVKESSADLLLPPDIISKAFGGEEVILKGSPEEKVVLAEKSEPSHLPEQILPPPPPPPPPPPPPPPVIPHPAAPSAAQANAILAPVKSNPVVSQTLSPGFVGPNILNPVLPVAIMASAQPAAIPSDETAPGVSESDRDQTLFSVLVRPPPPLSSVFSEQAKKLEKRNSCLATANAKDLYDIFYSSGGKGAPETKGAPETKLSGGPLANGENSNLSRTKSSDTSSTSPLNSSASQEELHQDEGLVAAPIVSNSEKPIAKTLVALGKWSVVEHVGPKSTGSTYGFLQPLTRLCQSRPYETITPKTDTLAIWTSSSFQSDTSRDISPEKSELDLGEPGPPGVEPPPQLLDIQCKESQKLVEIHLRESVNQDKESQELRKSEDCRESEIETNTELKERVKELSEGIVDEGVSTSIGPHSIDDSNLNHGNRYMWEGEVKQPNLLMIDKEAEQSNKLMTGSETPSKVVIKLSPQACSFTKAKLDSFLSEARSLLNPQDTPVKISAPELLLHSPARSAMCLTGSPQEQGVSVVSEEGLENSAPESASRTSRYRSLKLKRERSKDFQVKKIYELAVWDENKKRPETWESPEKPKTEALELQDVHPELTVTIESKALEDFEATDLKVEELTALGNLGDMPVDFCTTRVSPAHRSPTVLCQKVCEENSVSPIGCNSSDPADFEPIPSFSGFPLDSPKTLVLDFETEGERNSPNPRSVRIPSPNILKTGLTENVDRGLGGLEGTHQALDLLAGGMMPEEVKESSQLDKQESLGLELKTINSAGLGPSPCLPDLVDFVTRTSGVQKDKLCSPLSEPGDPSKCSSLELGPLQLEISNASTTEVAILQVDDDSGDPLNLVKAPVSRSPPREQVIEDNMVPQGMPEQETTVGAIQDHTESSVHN
Chain of UniProt Q86Y07 (Q86Y07 whole entry, looked up): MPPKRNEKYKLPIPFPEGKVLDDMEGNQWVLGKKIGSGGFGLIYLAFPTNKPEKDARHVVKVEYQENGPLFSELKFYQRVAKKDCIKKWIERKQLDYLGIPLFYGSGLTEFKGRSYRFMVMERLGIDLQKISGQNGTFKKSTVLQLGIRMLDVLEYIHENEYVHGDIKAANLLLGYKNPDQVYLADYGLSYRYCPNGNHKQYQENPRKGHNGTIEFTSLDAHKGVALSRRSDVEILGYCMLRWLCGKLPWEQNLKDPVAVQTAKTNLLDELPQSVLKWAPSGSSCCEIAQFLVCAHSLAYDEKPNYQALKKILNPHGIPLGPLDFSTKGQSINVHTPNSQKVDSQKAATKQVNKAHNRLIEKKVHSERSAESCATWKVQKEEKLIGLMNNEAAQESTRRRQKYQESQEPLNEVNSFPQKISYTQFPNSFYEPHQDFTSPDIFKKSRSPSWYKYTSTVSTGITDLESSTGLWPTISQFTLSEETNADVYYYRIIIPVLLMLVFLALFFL
Chain of UniProt Q9H269 (Q9H269 whole entry, looked up): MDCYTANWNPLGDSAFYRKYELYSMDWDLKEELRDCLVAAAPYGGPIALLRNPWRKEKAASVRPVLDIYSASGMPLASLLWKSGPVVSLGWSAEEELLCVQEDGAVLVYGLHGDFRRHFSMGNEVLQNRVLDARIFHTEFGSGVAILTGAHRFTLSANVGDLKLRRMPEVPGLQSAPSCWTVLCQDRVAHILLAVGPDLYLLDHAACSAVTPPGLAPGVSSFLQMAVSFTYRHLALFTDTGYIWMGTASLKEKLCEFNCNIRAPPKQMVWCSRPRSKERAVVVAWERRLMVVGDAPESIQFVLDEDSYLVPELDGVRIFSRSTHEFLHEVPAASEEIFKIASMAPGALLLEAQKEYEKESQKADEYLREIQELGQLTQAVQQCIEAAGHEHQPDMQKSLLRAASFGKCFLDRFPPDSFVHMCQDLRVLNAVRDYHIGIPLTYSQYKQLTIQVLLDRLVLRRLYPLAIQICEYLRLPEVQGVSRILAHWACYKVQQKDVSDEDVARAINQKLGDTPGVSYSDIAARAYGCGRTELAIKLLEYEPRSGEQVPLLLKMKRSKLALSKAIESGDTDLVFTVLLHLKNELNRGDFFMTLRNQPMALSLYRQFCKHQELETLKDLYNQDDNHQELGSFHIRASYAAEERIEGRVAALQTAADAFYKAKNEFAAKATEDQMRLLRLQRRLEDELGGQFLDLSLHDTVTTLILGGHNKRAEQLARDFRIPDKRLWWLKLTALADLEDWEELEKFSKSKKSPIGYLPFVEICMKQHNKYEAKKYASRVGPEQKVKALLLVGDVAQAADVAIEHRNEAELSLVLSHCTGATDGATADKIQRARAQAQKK
Chain of UniProt Q9NQW7 (Q9NQW7 whole entry, looked up): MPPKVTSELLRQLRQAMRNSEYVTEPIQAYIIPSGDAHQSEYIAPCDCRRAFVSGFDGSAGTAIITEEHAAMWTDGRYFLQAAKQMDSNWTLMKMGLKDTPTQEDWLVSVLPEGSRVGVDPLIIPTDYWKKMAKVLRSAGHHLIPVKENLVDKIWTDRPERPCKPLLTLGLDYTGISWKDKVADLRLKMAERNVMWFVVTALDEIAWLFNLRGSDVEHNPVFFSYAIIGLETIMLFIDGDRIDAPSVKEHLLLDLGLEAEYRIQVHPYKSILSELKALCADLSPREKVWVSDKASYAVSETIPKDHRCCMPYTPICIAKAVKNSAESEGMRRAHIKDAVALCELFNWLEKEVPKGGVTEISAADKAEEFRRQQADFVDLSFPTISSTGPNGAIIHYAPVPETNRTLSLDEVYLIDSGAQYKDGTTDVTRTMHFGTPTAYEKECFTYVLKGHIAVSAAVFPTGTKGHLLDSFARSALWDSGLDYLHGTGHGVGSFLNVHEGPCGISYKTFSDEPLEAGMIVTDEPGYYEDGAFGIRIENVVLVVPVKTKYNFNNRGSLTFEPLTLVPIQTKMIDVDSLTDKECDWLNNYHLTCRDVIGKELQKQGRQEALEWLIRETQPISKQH
Chain of UniProt Q9Y5J1 (Q9Y5J1 whole entry, looked up): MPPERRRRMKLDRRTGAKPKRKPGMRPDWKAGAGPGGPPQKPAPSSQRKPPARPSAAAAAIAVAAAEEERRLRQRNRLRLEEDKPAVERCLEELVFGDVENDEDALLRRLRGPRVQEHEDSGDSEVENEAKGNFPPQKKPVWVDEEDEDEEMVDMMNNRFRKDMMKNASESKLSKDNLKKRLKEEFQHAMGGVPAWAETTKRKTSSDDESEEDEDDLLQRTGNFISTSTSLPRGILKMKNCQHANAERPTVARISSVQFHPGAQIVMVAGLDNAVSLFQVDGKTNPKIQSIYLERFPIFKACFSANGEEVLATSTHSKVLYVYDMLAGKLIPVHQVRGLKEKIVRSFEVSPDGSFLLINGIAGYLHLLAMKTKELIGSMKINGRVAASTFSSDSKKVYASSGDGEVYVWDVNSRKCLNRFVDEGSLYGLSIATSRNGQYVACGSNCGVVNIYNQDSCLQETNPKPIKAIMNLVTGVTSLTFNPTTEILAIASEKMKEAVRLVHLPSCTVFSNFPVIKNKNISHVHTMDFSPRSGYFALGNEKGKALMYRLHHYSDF
Chain of UniProt O95619 (O95619 whole entry, looked up): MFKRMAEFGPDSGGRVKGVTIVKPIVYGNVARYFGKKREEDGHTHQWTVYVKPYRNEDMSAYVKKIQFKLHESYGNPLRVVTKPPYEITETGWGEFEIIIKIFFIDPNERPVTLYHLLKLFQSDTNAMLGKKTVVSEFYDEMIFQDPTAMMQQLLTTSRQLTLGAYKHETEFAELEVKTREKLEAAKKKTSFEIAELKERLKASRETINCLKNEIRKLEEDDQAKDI

XPOT (UniProt O43592) and VASP (UniProt P50552) are within 0.2 log units of each other in log2 fold change: 0.003 for the first, -0.052 for the second.

UQCRC2 (UniProt P22695) and VPS28 (UniProt Q9UK41) are within 0.2 log units of each other in log2 fold change: 0.006 for the first, 0.073 for the second.

XPNPEP1 isoform 3 (UniProt Q9NQW7) and ZNF318 (UniProt Q5VUA4) are within 0.2 log units of each other in log2 fold change: 0.044 for the first, 0.018 for the second.

WIPI2 (UniProt Q9Y4P8) and YEATS4 (UniProt O95619) are within 0.2 log units of each other in log2 fold change: -0.055 for the first, 0.046 for the second.

WDR36 (UniProt Q8NI36) and ZDHHC18 (UniProt Q9NUE0) are within 0.2 log units of each other in log2 fold change: 0.025 for the first, -0.072 for the second.

UTP18 (UniProt Q9Y5J1) and VPS37B (UniProt Q9H9H4) are within 0.2 log units of each other in log2 fold change: -0.013 for the first, -0.01 for the second.

Compared with VPS54 (UniProt Q9P1Q0), VHL (UniProt P40337) is lower in log2 fold change: 0.053 for the first, -0.178 for the second.

WDR41 (UniProt Q9HAD4) and ZMYM2 (UniProt Q9UBW7) are within 0.2 log units of each other in log2 fold change: -0.047 for the first, 0.015 for the second.

ZZEF1 (UniProt O43149) and USP3 (UniProt Q9Y6I4) are within 0.2 log units of each other in log2 fold change: -0.05 for the first, -0.044 for the second.

YLPM1 (UniProt P49750) and USP48 (UniProt Q86UV5) are within 0.2 log units of each other in log2 fold change: 0.005 for the first, 0.098 for the second.

WDR77 (UniProt Q9BQA1) and ZNF451 (UniProt Q9Y4E5) are within 0.2 log units of each other in log2 fold change: 0.006 for the first, 0.018 for the second.

USP16 (UniProt Q9Y5T5) and VCPIP1 (UniProt Q96JH7) are within 0.2 log units of each other in log2 fold change: 0.038 for the first, -0.052 for the second.

XPO1 (UniProt O14980) and VPS16 (UniProt Q9H269) are within 0.2 log units of each other in log2 fold change: 0.008 for the first, 0.011 for the second.

ZBTB33 (UniProt Q86T24) and WDR3 (UniProt Q9UNX4) are within 0.2 log units of each other in log2 fold change: 0 for the first, -0.014 for the second.

VRK2 (UniProt Q86Y07) and WDR24 (UniProt Q96S15) are within 0.2 log units of each other in log2 fold change: -0.023 for the first, 0.002 for the second.

Target USP22 (UniProt Q9UPT9) has a log2 fold change of 0.045.

Compound: c1ccc([C@@H]2C[C@H]2NC2CCNCC2)cc1
Experiment: as above
Summary of the method: as §1

XPOT (UniProt O43592) and VASP (UniProt P50552) are within 0.2 log units of each other in log2 fold change: 0.021 for the first, 0.017 for the second.

UQCRC2 (UniProt P22695) and VPS28 (UniProt Q9UK41) are within 0.2 log units of each other in log2 fold change: -0.015 for the first, 0 for the second.

XPNPEP1 isoform 3 (UniProt Q9NQW7) and ZNF318 (UniProt Q5VUA4) are within 0.2 log units of each other in log2 fold change: -0.006 for the first, 0.038 for the second.

Compared with WIPI2 (UniProt Q9Y4P8), YEATS4 (UniProt O95619) is higher in log2 fold change: -0.096 for the first, 0.25 for the second.

WDR36 (UniProt Q8NI36) and ZDHHC18 (UniProt Q9NUE0) are within 0.2 log units of each other in log2 fold change: 0.035 for the first, 0.043 for the second.

UTP18 (UniProt Q9Y5J1) and VPS37B (UniProt Q9H9H4) are within 0.2 log units of each other in log2 fold change: 0.059 for the first, 0.064 for the second.

First: VPS54 (UniProt Q9P1Q0)
Second: VHL (UniProt P40337)
The log2 fold change of the first is lower: -0.217 for the first, 0.08 for the second.

WDR41 (UniProt Q9HAD4) and ZMYM2 (UniProt Q9UBW7) are within 0.2 log units of each other in log2 fold change: -0.012 for the first, 0.183 for the second.

ZZEF1 (UniProt O43149) and USP3 (UniProt Q9Y6I4) are within 0.2 log units of each other in log2 fold change: -0.028 for the first, 0.073 for the second.

Going from YLPM1 (UniProt P49750) to USP48 (UniProt Q86UV5), the log2 fold change falls from 0.05 to -0.187.

WDR77 (UniProt Q9BQA1) and ZNF451 (UniProt Q9Y4E5) are within 0.2 log units of each other in log2 fold change: 0.006 for the first, 0.009 for the second.

USP16 (UniProt Q9Y5T5) and VCPIP1 (UniProt Q96JH7) are the same in log2 fold change: -0.002 for the first, -0.002 for the second.

XPO1 (UniProt O14980) and VPS16 (UniProt Q9H269) are within 0.2 log units of each other in log2 fold change: 0.023 for the first, 0.005 for the second.

ZBTB33 (UniProt Q86T24) and WDR3 (UniProt Q9UNX4) are within 0.2 log units of each other in log2 fold change: -0.015 for the first, 0.056 for the second.

VRK2 (UniProt Q86Y07) and WDR24 (UniProt Q96S15) are within 0.2 log units of each other in log2 fold change: -0.018 for the first, -0.024 for the second.

USP22 (UniProt Q9UPT9) showed a log2 fold change of 0.055.
